Laboratory results reported in the supplement of paper PMC13380429.

Assays:
[1] = system: Vero E6 infected with SARS-CoV-2; experiment: morphology score (similarity to uninfected cells); higher = more like uninfected cells; conditions: 24 h
[2] = system: Vero E6 infected with SARS-CoV-2; experiment: SARS-CoV-2 infection rate relative to infected DMSO; higher = more infection, active = 60 or less; conditions: 24 h

Compound	morphology score [1]	SARS-CoV-2 infection rate [2]
C=CC(=O)Nc1ccc2ncnc(Nc3ccc(OCc4cccc(F)c4)c(Cl)c3)c2c1 (10 µM)	-0.0546	102% (inactive)
O=C(NCCN1CCN(c2ncccn2)CC1)C12CC3CC(CC(C3)C1)C2 [adatanserin] (10 µM)	0.159	109% (inactive)
CC[N+](CC)(CCCNC1=CC(=O)C(NCCC[N+](CC)(CC)Cc2ccccc2)=CC1=O)Cc1ccccc1 [benzoquinonium-dibromide] (10 µM)	-0.00889	113% (inactive)
CC(=O)c1ccc2c(c1)[C@H](NC(=O)c1ccc(F)c(Cl)c1)[C@H](O)C(C)(C)O2 [tonabersat] (10 µM)	0.372	94.5% (inactive)
O=C(O)c1cc(O)c2c(c1)[C@H]([C@H]1c3cc(C(=O)O)cc(O)c3C(=O)c3c(O[C@@H]4O[C@H](CO)[C@@H](O)[C@H](O)[C@H]4O)cccc31)c1cccc(O[C@@H]3O[C@H](CO)[C@@H](O)[C@H](O)[C@H]3O)c1C2=O [sennoside-A] (10 µM)	-0.287	113% (inactive)
C[N+]1(C)[C@@H]2C[C@@H](OC(=O)[C@H](CO)c3ccccc3)C[C@H]1[C@@H]1O[C@@H]12 [methscopolamine] (10 µM)	-0.0273	96% (inactive)
CCCNC(=O)N1N=C(c2ccc(N)cc2)c2cc3c(cc2C1C)OCO3 (configuration not stated) (10 µM)	0.256	96.5% (inactive)
CC(C)N[C@H]1CCn2c(=O)[nH]c3cccc(c32)[C@@H]1O [zilpaterol] (10 µM)	0.19	106% (inactive)
CCCCCCCCCC(=O)OC1(c2ccc(Cl)cc2)CCN(CCCC(=O)c2ccc(F)cc2)CC1 [haloperidol-decanoate] (10 µM)	0.166	96% (inactive)
Nc1ccc(C(=O)Nc2cccc(-c3nc(N4CCOCC4)c4oc5ncccc5c4n3)c2)cn1 (10 µM)	0.168	94.5% (inactive)
O=C1NC(=O)c2c1c(-c1ccccc1)cc1[nH]c3ccc(O)cc3c21 (0.833333 µM)	0.685	93.5% (inactive)
C/C1=C/C[C@@H](/C(C)=C/c2csc(C)n2)OC(=O)C[C@H](O)C(C)(C)C(=O)[C@H](C)[C@@H](O)[C@@H](C)CCC1 [epothilone-D] (0.833333 µM)	-0.105	107% (inactive)
Fc1ccc(-c2cncc(CN3CCN(c4cccc5c4OCCO5)CC3)c2)cc1 [adoprazine] (10 µM)	0.131	101% (inactive)
CCS(=O)(=O)Nc1ccc2c(c1)/C(=C(/Nc1ccc(CN3CCCCC3)cc1)c1ccccc1)C(=O)N2 [hesperadin] (10 µM)	-0.262	110% (inactive)
COc1ccccc1S(=O)(=O)Nc1ccc2c(c1)CN(C)C(=O)N2 (0.833333 µM)	-0.0409	108% (inactive)
N=C(N)NC(=O)c1cnccn1 [pyrazinoylguanidine] (10 µM)	0.0685	108% (inactive)
N[C@@H](CSS(=O)(=O)O)C(=O)O [S-sulfo-L-cysteine] (10 µM)	0.254	90% (inactive)
CN(C)c1ccc(C(=C2C=CC(=[N+](C)C)C=C2)c2ccc(N(C)C)cc2)cc1 [crystal-violet] (10 µM)	-0.0788	114% (inactive)
CC(C)c1cccc2c1OC(C(C)C)C(=S)N2CC(=O)O (configuration not stated) (10 µM)	0.0177	102% (inactive)
NCCc1cc(O)c(O)cc1O [oxidopamine] (10 µM)	0.0957	102% (inactive)
CCOC(=O)[C@H](CCc1ccccc1)N[C@@H](C)C(=O)N1[C@H](C(=O)O)C[C@@H]2CCC[C@@H]21 [ramipril] (10 µM)	0.0476	98.5% (inactive)
CC(=O)SC[C@@H](Cc1ccccc1)C(=O)NCC(=O)OCc1ccccc1 (racemic) [racecadotril] (10 µM)	0.0461	110% (inactive)
COc1cccc(C=NCCN=Cc2cccc(OC)c2[O-])c1[O-].[Cl-].[Mn+3] (10 µM)	-0.0731	95% (inactive)
CC(C)(C)NCC(O)COc1ccc(NC(=O)NC2CCCCC2)cc1 (configuration not stated) [talinolol] (10 µM)	0.0728	106% (inactive)
C(#Cc1nc2ncccc2nc1OCCN1CCCC1)c1ccccc1 (0.833333 µM)	0.0988	86% (inactive)
COc1ccc2cc(C(C)C(=O)Oc3ccc(C(N)=S)cc3)ccc2c1 (configuration not stated) (10 µM)	0.117	97% (inactive)
